# Out of some 140,000 compounds screened, about 4,300 (3.1%) were called active. Roughly 21% stayed inconclusive and do not appear here. The sample holds actives, similar compounds and a random draw of the others, so the mix is not that of the screen. Values without a mark were called inactive.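 Rule for the calls: active = readout at or below -70, meaning at least 70% loss of cells showing the perinucleolar compartment, a nuclear body marking cancer cells; inconclusive = readout between -30 and a set limit; inactive = the rest.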
# Experiment: High Content Assay for Compounds that inhibit the Assembly of the Perinucleolar Compartment;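 note: plate controls were DMSO wells for no effect and camptothecin positive control wells for full effect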
# Settings: PC3M PTB-GFP, PNC prevalence imaging, 16 h; at 10 µM; active compounds read low
# Outline: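 Compounds are pinned in duplicate onto adhered PC3M cells stably expressing GFP-tagged PTB and incubated 16 h at 37 C. Cells are then fixed, nuclei stained with Hoechst, and PNC-positive cells counted.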
row,Compound,"activity change (PNC), negative = inhibition"
1,Cc1ccc(OCc2nnc(NC(=O)OCC(C)C)s2)cc1,26.9%
2,COC(=O)c1ccc(CSc2ccc3nnc(-c4ccccc4)n3n2)o1,-97.8% (active)
3,Cc1ccc(-n2ccc(=O)c(C(=O)O)n2)cc1,-18.4%
4,Cc1ccc(NC(=O)CC2C(=O)N(Cc3ccccc3)C(=S)N2NC(=O)c2cccc(F)c2)c(C)c1 (stereo unspecified),-107% (active)
5,O=C(NNC(=S)NCc1ccccc1)c1ccc(OC(F)F)cc1,-4.88%
6,NC(=O)CCC(NS(=O)(=O)c1ccc(Cl)cc1)C(=O)NCc1ccccc1Cl (stereo unspecified),-7.93%
7,CN1CCN(c2ccc(S(=O)(=O)N3CCCCC3)cc2NC(=O)Cc2ccccc2F)CC1,41.3%
8,O=C(NC1CCN(Cc2ccccc2)CC1)c1c(F)cccc1F,-1.56%
9,CO/N=C(\N)c1ccc([N+](=O)[O-])cc1,28.8%
10,Cc1cc(=O)oc2cc(OCC3CC(c4ccccc4Cl)=NO3)ccc12 (stereo unspecified),-89.5% (active)
11,O=S(=O)(NCCSc1ccccn1)c1ccc(Cl)cc1,47.1%
12,CCOC(=O)c1sc(NC(=O)COc2ncnc3ccccc23)c(C(=O)OCC)c1C,-95.9% (active)
13,COc1ccc(N2C(=O)CC(N3CCC(C(N)=O)CC3)C2=O)cc1 (stereo unspecified),19.9%
14,O=C(NC(=S)Nc1ccc2oc(=O)ccc2c1)c1ccc(-c2cccc(Cl)c2Cl)o1,-8.36%
15,COc1ccc(C/C(C)=N/NC(=O)c2cc(C)oc2C)cc1,15.4%
16,CCc1ccc(NC2Nc3cc(C)nn3S2)cc1 (stereo unspecified),66.7%
17,CCNC(=O)NC(=O)C(C)OC(=O)C1CCN(S(=O)(=O)c2ccccc2F)CC1 (stereo unspecified),-28.8%
18,CCCOc1ccc(Cn2ccnc2)cc1[N+](=O)[O-],-21.9%
19,O=C(CCc1ccccc1)Nc1nn[nH]n1,50.3%
20,COc1ccccc1N1CCN(CCCCOc2ccc(F)cc2)CC1,11%
21,COCCOC(=O)C1=C(C)Nc2nc(C)nn2C1c1ccccc1 (stereo unspecified),-12.5%
22,Cc1ccc(Cc2cnc(N)s2)o1,-17.8%
23,COc1ccccc1-c1nnc(NC(=O)c2cccc(N3C(=O)CCC3=O)c2)o1,-7.63%
24,CCCN=C1NC(=O)C(CC(=O)NCCc2ccc(OC)c(OC)c2)S1 (stereo unspecified),58.6%

row,Compound,"activity change (PNC), negative = inhibition"
1,CC(C)C(C)NC(=O)COc1ncnc2ccccc12 (stereo unspecified),23%
2,COc1ccc(N2C(=O)C(CC(=O)Nc3ccc(F)cc3)N(CCc3cccs3)C2=O)cc1 (stereo unspecified),20.2%
3,CCCCCCCCCOC1OC(CO)C(O)C(O)C1NC(C)=O (stereo unspecified),-8.39%
4,CCOc1ccc2nc(Nc3nc4ccc(NC(C)=O)cc4s3)sc2c1,10%
5,Cc1ccc(S(=O)(=O)NC(C)C(=O)Nc2ccccc2C(=O)N2CCCC2)cc1 (stereo unspecified),12.1%
6,Cc1ccc(-c2cc(C(=O)N/N=C/C=C/c3ccccc3)n[nH]2)o1,-21.8%
7,COc1cc(CCC(=O)OCC(=O)Nc2cccc(S(N)(=O)=O)c2)cc(OC)c1OC,17.9%
8,CCN(CC(=O)NCCc1ccccc1)S(=O)(=O)c1ccc(C)cc1,-0.956%
9,COC(=O)C1=C(C(=O)OC)C2(OC1c1ccc(Br)cc1)C(=O)c1ccccc1C2=O (stereo unspecified),-100% (active)
10,Nc1ccc(C(=O)OCC(=O)NC2CCCc3ccccc32)cc1[N+](=O)[O-] (stereo unspecified),-26.5%
11,CCN1CCN(C(=O)C2(NC(=O)Nc3cccc(F)c3)CCCCC2)CC1,-83.6% (active)
12,COc1ccc(/C(C)=N/NC(=O)CCC(=O)Nc2ccc(Cl)cc2Cl)c(OC)c1,-10.3%
13,Cc1cc(Cl)ccc1NC(=S)NCCCN1CCCC1=O,13%
14,CN1/C(=C\C(=O)c2cccnc2Cl)C(C)(C)c2ccccc21,78%
15,CCOC(=O)c1[nH]c2ccc(OC)cc2c1NC(=O)N1CCOCC1,-102% (active)
16,CCOC(=O)c1ccc(NC(=O)CSc2ncccn2)cc1,-27.8%
17,O=C1OC(OC(=O)c2ccccc2Br)C(N2CCOCC2)=C1Cl (stereo unspecified),84.2%
18,O=C(Nc1ccc2c(c1)OCCO2)c1ccncc1,-27.2%
19,Cc1nc(-c2ccc(NC(=O)c3cccs3)cc2)cs1,20.4%
20,O=C(NC1=NCCS1)[C@H](Cc1ccccc1)N1C(=O)c2ccccc2C1=O,5.11%
21,O=[N+]([O-])c1cccc(S(=O)(=O)N2CCCCCC2)c1,-7.16%
22,CCCOc1ccccc1C1CC(=O)Nc2cc3c(cc21)OCO3 (stereo unspecified),-92% (active)
23,Cn1c(=O)[nH]c(=O)c2c1nc(NCCCn1ccnc1)n2Cc1cccc(Br)c1,-100% (active)
24,COc1ccc(Nc2cc(C)nc(-n3nc(C)cc3C)n2)cc1,-93.3% (active)

row,Compound,"activity change (PNC), negative = inhibition"
1,COc1ccc(N2CCN(C3CC(=O)N(c4ccc5c(c4)OCCO5)C3=O)CC2)cc1 (stereo unspecified),-84.9% (active)
2,COc1ccc(S(=O)(=O)Nc2ccc(S(=O)(=O)N3CCCCC3)cc2)cc1OC,-88.7% (active)
3,CCCCC(CC(C)O)c1n[nH]c(=S)n1-c1ccccc1 (stereo unspecified),4.51%
4,Cc1ccc(Cn2c(NC(=O)c3ccco3)nc3ccccc32)cc1,2.65%
5,CCCc1cc(=O)[nH]c(SCC(=O)N2CCN(S(=O)(=O)c3ccc(C)cc3C)CC2)n1,-20%
6,NC1=C([N+](=O)[O-])C(c2ccccc2)C2=C(CCCC2=O)O1 (stereo unspecified),6.59%
7,Cc1ccc(-c2csc(SCC(=O)Nc3cc(C)on3)n2)cc1,32.6%
8,CC(=O)N/C(=C/c1ccc(OC(F)F)cc1)C(=O)O,-25.2%
9,CONc1nc2nonc2nc1NOC,47%
10,O=C(OCC(=O)c1c[nH]c2ccccc12)c1cccc(O)c1,49.4%
11,COc1ccc(OC)c(-c2c(=O)n(OCc3ccccc3Br)c3ccccc3[n+]2[O-])c1,-113% (active)
12,C/C(=N/NS(=O)(=O)c1ccccc1)c1ccc(NC(=O)C(F)(F)F)cc1,8.62%
13,Cn1c2ccccc2c(=O)c2c(=O)n(Cc3ccco3)c(COc3ccccc3)nc21,-87% (active)
14,O=C(CSc1ccccn1)Nc1nc2c(ccc3ccccc32)s1,41.9%
15,COc1cc(/C=N/NC(=O)Nc2ccccc2)ccc1OCCOc1ccccc1C,-16.5%
16,CC(CNc1ccc([N+](=O)[O-])cc1)NC(=O)c1ccccc1Br (stereo unspecified),3.05%
17,CCOC(=O)N1CCN(C(=O)COc2ccc(Br)cc2)CC1,-29.5%
18,COc1ccc(NC(=O)c2ccccc2[N+](=O)[O-])cc1OC,40.9%
19,O=C(c1cc(-c2ccc(O)cc2)on1)N1CCCc2ccccc21,-28.7%
20,Cc1ccc(C(=O)CNc2ccc(F)cc2)cc1,23.7%
21,Cc1ccc(-c2cn3cc([N+](=O)[O-])ccc3n2)cc1,19.9%
22,O=C(Nc1ccc(N2C(=O)c3cccc4cccc(c34)C2=O)cc1)c1ccc(N2CCCCC2)c([N+](=O)[O-])c1,12%
23,COc1ccc(C(=O)ON=C2c3ccccc3-c3ccccc32)cc1OC,2.98%
24,O=C(Nc1cccc2cccnc12)c1cccc(N2C(=O)CCC2=O)c1,-100% (active)

row,Compound,"activity change (PNC), negative = inhibition"
1,O=C(COc1ccccc1)NCc1ccc2c(c1)OCO2,24%
2,C=CCn1c(N)cc(=O)nc1SCC(=O)Nc1cccc2ccccc12,69%
3,O=C(COC(=O)c1cc([N+](=O)[O-])ccc1NCc1ccccc1)NC1CCCCC1,50.7%
4,COCCn1c(=S)[nH]c2cc(C(=O)NCCc3ccc(OC)c(OC)c3)ccc2c1=O,26.1%
5,O=C(CCCN1C(=O)c2cccc3cccc(c23)C1=O)N1CCN(Cc2ccc3c(c2)OCO3)CC1,-24.4%
6,COc1cc(NC(=O)c2ccccc2NS(=O)(=O)c2ccc(Cl)s2)cc(OC)c1,-4.27%
7,Cc1cccc(N2C(=O)SC(SC(=Nc3ccccc3)Nc3ccccc3)C2=O)c1 (stereo unspecified),64.7%
8,Cc1ccc2c(Cl)c(C(=O)NCCCn3ccnc3)sc2c1,-3.58%
9,CCOC(=O)C1C(=O)NC(N2CCN(c3ccccc3)CC2)=NC1c1ccco1 (stereo unspecified),-90% (active)
10,O=C(NCCCO)/C(=C\C=C\c1ccccc1)NC(=O)c1ccccc1Cl,26.4%
11,COc1ccc(C(CC(=O)O)NC(=O)Cc2ccccc2)cc1 (stereo unspecified),-1.4%
12,CCn1c(C(C)NC(=O)c2ccc(C)cc2)n[nH]c1=S (stereo unspecified),8.92%
13,COc1cc(OC)cc(C(=O)NCCSCc2ccco2)c1,-94.6% (active)
14,CC(=O)NC1=NN(C(C)=O)C(C)(c2ccc(C)cc2)S1 (stereo unspecified),54.1%
15,COCCCn1c2nc3ccccc3nc2c2c(=O)n(Cc3ccc(Cl)cc3)c(C)nc21,39.8%
16,Cc1cc(Cl)c(S(=O)(=O)NCC2CCCO2)cc1OCC(N)=O (stereo unspecified),9.99%
17,COCC(=O)Nc1nnc(COc2ccccc2)s1,5.3%
18,O=C(NC(=O)N1CCOCC1)c1ccccc1,6.63%
19,Oc1ccc(Br)cc1C=Nc1ccc2[nH]ncc2c1,18.8%
20,CCC(CC)C(=O)N1CCN(c2cccc(C)c2C)CC1,-15.3%
21,Cc1ccc(S(=O)(=O)N2CC(=O)Nc3ccccc32)cc1C,5.54%
22,N#Cc1cccc(NC(=O)COC(=O)c2ccccc2C(=O)c2ccc(Cl)c([N+](=O)[O-])c2)c1,-102% (active)
23,CCC(C(=O)OCC(=O)Nc1ccc(C(=O)Nc2ccc(OC)cc2)cc1)c1ccccc1 (stereo unspecified),12.6%
24,Cc1ccc(C)c2[nH]c(=O)c(CCNC(=O)c3cccs3)cc12,36.1%

# Source: PubChem BioAssay AID2417 (National Center for Advancing Translational Sciences (NCATS), 2010)
